# Measurements taken from the supplement of paper PMC10077471.
# The full ranking holds about 1,900 compounds; the median of “excess over highest single agent (ExcessHSA) synergy score, 6x6 matrix” is about -83, and the lowest 2% start at about -370. What follows is part of a selection rich in the lowest values, with near analogues and random picks from the rest.
# Test system: NCI-H446
# Assay: excess over highest single agent (ExcessHSA) synergy score, 6x6 matrix; higher = less synergy (more negative = stronger synergy)
# Settings: 72 h; CellTiter-Glo viability
row,Structure (SMILES),excess over highest single agent
1,CC(O)(C#Cc1ccc2c(c1)N(c1nc(N)ncc1Cl)CC2)c1nccs1 (centres undefined) + Cc1sc2c(c1C)C(c1ccc(Cl)cc1)=N[C@@H](CC(=O)OC(C)(C)C)c1nnc(C)n1-2 [NCGC00250412-19],54
2,COc1cc(NCc2ccc3nc(N)nc(N)c3c2C)cc(OC)c1OC + Cc1sc2c(c1C)C(c1ccc(Cl)cc1)=N[C@@H](CC(=O)OC(C)(C)C)c1nnc(C)n1-2 [NCGC00250412-19],-213
3,C[C@H](NCc1ccc2c(c1)nc(NC(=O)c1ccc(-c3cn[nH]c3)s1)n2CCc1ccccc1)C(C)(C)C + Cc1sc2c(c1C)C(c1ccc(Cl)cc1)=N[C@@H](CC(=O)OC(C)(C)C)c1nnc(C)n1-2 [NCGC00250412-19],-305
4,Cn1c(=O)c2c(ncn2CC(O)CO)n(C)c1=O (centres undefined) + Cc1sc2c(c1C)C(c1ccc(Cl)cc1)=N[C@@H](CC(=O)OC(C)(C)C)c1nnc(C)n1-2 [NCGC00250412-19],-73.2
5,CCNC(=O)c1cc2c(-c3cc(OCCN4CCCC4)c(Cl)cc3Cl)nc(N)nc2s1 + Cc1sc2c(c1C)C(c1ccc(Cl)cc1)=N[C@@H](CC(=O)OC(C)(C)C)c1nnc(C)n1-2 [NCGC00250412-19],-89.1
6,CCOC(=O)/C=C/[C@H](C[C@@H]1CCNC1=O)NC(=O)[C@@H](CC(=O)[C@@H](NC(=O)c1cc(C)on1)C(C)C)Cc1ccc(F)cc1 + Cc1sc2c(c1C)C(c1ccc(Cl)cc1)=N[C@@H](CC(=O)OC(C)(C)C)c1nnc(C)n1-2 [NCGC00250412-19],-127
7,CN(C)C[C@@H]1CCn2cc(c3ccccc32)C2=C(C(=O)NC2=O)c2cn(c3ccccc23)CCO1 + Cc1sc2c(c1C)C(c1ccc(Cl)cc1)=N[C@@H](CC(=O)OC(C)(C)C)c1nnc(C)n1-2 [NCGC00250412-19],-125
8,CC(C)C(=O)Nc1ncc(-c2cc(C(F)F)nn2-c2c(Cl)cccc2Cl)s1 + Cc1sc2c(c1C)C(c1ccc(Cl)cc1)=N[C@@H](CC(=O)OC(C)(C)C)c1nnc(C)n1-2 [NCGC00250412-19],-105
9,Cc1ccc(S(=O)(=O)Nc2cc(Cl)ccc2C(=O)Nc2nc(-c3ccccc3)cs2)cc1 + Cc1sc2c(c1C)C(c1ccc(Cl)cc1)=N[C@@H](CC(=O)OC(C)(C)C)c1nnc(C)n1-2 [NCGC00250412-19],214
10,CCCCOc1c(C(=O)c2c(F)cc(C)cc2F)c[nH]c2nncc1-2 + Cc1sc2c(c1C)C(c1ccc(Cl)cc1)=N[C@@H](CC(=O)OC(C)(C)C)c1nnc(C)n1-2 [NCGC00250412-19],-375
11,C=C1C(=O)[C@]23[C@H](O)[C@H]1CC[C@H]2[C@@]12CO[C@]3(O)[C@@H](O)[C@@H]1C(C)(C)CC[C@@H]2O + Cc1sc2c(c1C)C(c1ccc(Cl)cc1)=N[C@@H](CC(=O)OC(C)(C)C)c1nnc(C)n1-2 [NCGC00250412-19],-378
12,O=C(C[C@@H]1C/C=C/CCC(=O)O[C@H](c2ccccc2)CNC1=O)NCc1ccc(Cl)cc1 + Cc1sc2c(c1C)C(c1ccc(Cl)cc1)=N[C@@H](CC(=O)OC(C)(C)C)c1nnc(C)n1-2 [NCGC00250412-19],-98.1
13,CC(NCc1ccc2c(c1)nc(NC(=O)c1ccc(-c3cn[nH]c3)s1)n2CC(C)(C)O)C(C)(C)C (centres undefined) + Cc1sc2c(c1C)C(c1ccc(Cl)cc1)=N[C@@H](CC(=O)OC(C)(C)C)c1nnc(C)n1-2 [NCGC00250412-19],-312
14,O=C(NOC[C@H](O)CO)c1ccc(F)c(F)c1Nc1ccc(I)cc1F + Cc1sc2c(c1C)C(c1ccc(Cl)cc1)=N[C@@H](CC(=O)OC(C)(C)C)c1nnc(C)n1-2 [NCGC00250412-19],-276
15,CCCS(=O)(=O)Nc1ccc(F)c(C(=O)c2c[nH]c3ncc(Cl)cc23)c1F + Cc1sc2c(c1C)C(c1ccc(Cl)cc1)=N[C@@H](CC(=O)OC(C)(C)C)c1nnc(C)n1-2 [NCGC00250412-19],-97.1
16,COc1ccc(-c2nc(N3CCOCC3)c3sc(CN(C)c4ncc(C(=O)NO)cn4)cc3n2)cn1 + Cc1sc2c(c1C)C(c1ccc(Cl)cc1)=N[C@@H](CC(=O)OC(C)(C)C)c1nnc(C)n1-2 [NCGC00250412-19],-105
17,CNc1nc(Nc2ccc(C(=O)N3CCOCC3)cc2OC)ncc1Cl + Cc1sc2c(c1C)C(c1ccc(Cl)cc1)=N[C@@H](CC(=O)OC(C)(C)C)c1nnc(C)n1-2 [NCGC00250412-19],436
18,c1ccc2c(Cc3c[nH]c4ccccc34)c[nH]c2c1 + Cc1sc2c(c1C)C(c1ccc(Cl)cc1)=N[C@@H](CC(=O)OC(C)(C)C)c1nnc(C)n1-2 [NCGC00250412-19],-83.3
19,O=C1[C@H](Cc2ccc(O)cc2)N2C(=O)CCN(C(=O)NCc3ccccc3)[C@H]2CN1Cc1cccc2ccccc12 + Cc1sc2c(c1C)C(c1ccc(Cl)cc1)=N[C@@H](CC(=O)OC(C)(C)C)c1nnc(C)n1-2 [NCGC00250412-19],-294
20,CC(C)(O)Cn1c(NC(=O)c2ccc(-c3cn[nH]c3)s2)nc2cc(CN3CCOCC3)ccc21 + Cc1sc2c(c1C)C(c1ccc(Cl)cc1)=N[C@@H](CC(=O)OC(C)(C)C)c1nnc(C)n1-2 [NCGC00250412-19],-423
21,O=C(C=Cc1ccc(C=CC(=O)Nc2ccc(C3=NCCN3)cc2)cc1)Nc1ccc(C2=NCCN2)cc1 + Cc1sc2c(c1C)C(c1ccc(Cl)cc1)=N[C@@H](CC(=O)OC(C)(C)C)c1nnc(C)n1-2 [NCGC00250412-19],-46.7
22,Oc1ccc(C2=Cc3ccc(O)cc3OC2)cc1 + Cc1sc2c(c1C)C(c1ccc(Cl)cc1)=N[C@@H](CC(=O)OC(C)(C)C)c1nnc(C)n1-2 [NCGC00250412-19],-209
23,CCCS(=O)(=O)Nc1ccc(F)c(C(=O)c2c[nH]c3ncc(-c4ccc(Cl)cc4)cc23)c1F + Cc1sc2c(c1C)C(c1ccc(Cl)cc1)=N[C@@H](CC(=O)OC(C)(C)C)c1nnc(C)n1-2 [NCGC00250412-19],-108
24,Cn1c(=O)c(F)c(Nc2ccc(I)cc2F)c2c(=O)n(C[C@@H](O)CO)cnc21 + Cc1sc2c(c1C)C(c1ccc(Cl)cc1)=N[C@@H](CC(=O)OC(C)(C)C)c1nnc(C)n1-2 [NCGC00250412-19],-396
